Here are results for 60 compounds from PubChem BioAssay AID1508611 (The Scripps Research Institute Molecular Screening Center, 2020).

Each structure is given as a SMILES string. Hit rate of the full screen: of about 6,700 compounds, about 20 (0.3%) were called active.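 Rule for the calls: active = mean percent activation in the counterscreen above 29.09%; inactive = the rest.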 The sample as a whole holds a higher share of actives than the screen did.

In the assay the target is Glucose-dependent insulinotropic receptor (Homo sapiens) (UniProt Q8TDV5). The experiment in a line: GPR119 activators in beta-arrestin cells, counter-screen for GPR151 activator project, cell-based, PathHunter beta-arrestin, luminescence, triplicate (AID 1508611).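 Note: counterscreen on off-target GPR119 to flag nonselective hits from the GPR151 activator screen.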 The following applies: 90 min, at 11.2 µM, hits give high values, 0 = compound-well median, 100 = enzyme-acceptor control. In general terms: Counterscreens check selectivity or assay interference.
Sequence of Glucose-dependent insulinotropic receptor (Homo sapiens) (Q8TDV5 whole entry, looked up): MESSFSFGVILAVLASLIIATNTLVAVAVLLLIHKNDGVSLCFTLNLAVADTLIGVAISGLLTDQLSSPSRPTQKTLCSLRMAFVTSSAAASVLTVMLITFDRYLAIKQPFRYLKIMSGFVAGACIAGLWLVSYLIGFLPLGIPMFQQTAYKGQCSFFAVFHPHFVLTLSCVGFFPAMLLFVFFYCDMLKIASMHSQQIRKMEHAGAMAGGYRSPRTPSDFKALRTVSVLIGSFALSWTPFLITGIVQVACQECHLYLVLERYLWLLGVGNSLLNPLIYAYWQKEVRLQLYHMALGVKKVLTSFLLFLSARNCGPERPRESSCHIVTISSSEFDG
As to `Clc1ccccc1C1C=C(c2ccc(I)cc2)Nc2nnnn21` (stereo not given), the activation is -6.17% (inactive).

As to `CN1CC(=O)N2CCN(C(=O)OCc3ccccc3)C[C@@H]2C1=O`, the activation was 1.78% (inactive).

Regarding `O=C(Cc1cccs1)NCCC1=CCCCC1`, the activation is 0.59% (inactive).

In the case of `Cc1ccc(NC(=O)CSc2nnc(-c3ccc(N)cc3)n2C)cc1Cl`, the activation is 5.44% (inactive).

Regarding `C/C(=N/N1CCN(Cc2ccc(C)cc2C)CC1)c1ccc([N+](=O)[O-])cc1`, the activation is -0.84% (inactive).

On to `COc1ccc(OC)c(/C=N/n2nnnc2N)c1`, for which the activation was -3.22% (inactive).

On to `CS(=O)(=O)N(CC(=O)Nc1ccc(F)cc1F)c1ccc(F)cc1`, for which the activation is -2.79% (inactive).

For `CCc1nnc2n1N(C(C)=O)C(c1ccc3c(c1)CCCC3)=C(C(C)=O)S2`, the activation was 3.36% (inactive).

Consider `FC(F)(F)c1ccc(Cn2cnc3c(NCc4cccc(C(F)(F)F)c4)nc(Nc4ccc(N5CCOCC5)cc4)nc32)cc1`, for which the activation is -10.4% (inactive).

`COc1ccc(-c2nnc(SCCC#N)o2)cc1`: the activation was -4.81% (inactive).

In the case of `Cc1ccc[n+](-c2ncnc(N)c2[N+](=O)[O-])c1`, the activation is -3.57% (inactive).

Consider `O=C(COc1ccc(S(=O)(=O)NCCc2ccccc2)cc1)NC1CC1`, for which the activation was -10.3% (inactive).

Take `COc1ccccc1C1C(C(N)=O)=C(C)Nc2nc(CCCO)nn21` (stereo not given): the activation was -6.42% (inactive).

As for `CCc1ccc(-n2c(C)c(C)n3c4c(=O)n(CC)c(=O)n(C)c4nc23)cc1`, the activation is -2.08% (inactive).

In the case of `COc1cc([N+](=O)[O-])ccc1NC(=S)NCc1cc(C)n(C)n1`, the activation is -4.23% (inactive).

`O=C(CC1C(=O)NCCN1Cc1ccc2ccccc2c1)NCCCn1cccn1` (stereo not given): the activation is 1.24% (inactive).

Take `CSc1ncc(C(=O)NCCc2c[nH]c3ccccc23)c(C)n1`: the activation is -0.1% (inactive).

For the compound `CCOC(=O)c1ccc2nc(NC(=O)CSc3nc4ccccc4[nH]3)sc2c1`, the activation was 6.61% (inactive).

For the compound `Cc1ccc(S(=O)(=O)Cn2nnnc2CN2CCN(c3ccccc3F)CC2)cc1`, the activation was 8.39% (inactive).

Consider `OCCC1CN(Cc2ccc3cc(F)ccc3n2)CCN1C1CCCC1` (stereo not given), for which the activation is 11.7% (inactive).

Turning to `COc1ccc(/C=C(\C#N)C(=O)Nc2cccc(S(=O)(=O)N3CCCCC3)c2)cc1`, the activation was -10.3% (inactive).

Consider `CC(=O)Oc1cccc(N2C(=O)C3C4c5ccccc5C(C)(c5ccccc54)C3C2=O)c1` (stereo not given), for which the activation is -7.48% (inactive).

Regarding `Cc1ccc(-c2nnc(N3CCOCC3)c3ccccc23)cc1S(=O)(=O)N1CCN(C)CC1`, the activation is -11.5% (inactive).

For the compound `CCN1CCCC1CNc1nc(=S)[nH]c2ccccc12` (stereo not given), the activation was -5.74% (inactive).

For `O=C(Cn1c(=S)nc2ccccn21)N1CCc2ccccc2C1`, the activation was 4.38% (inactive).

As to `O=C1CCC(CCNCCOc2ccccc2)N1CCc1ccccc1` (stereo not given), the activation is 12.1% (inactive).

On to `CCOC(=O)C1=CN(C)C=C(C(=O)OCC)C1c1ccc(OC)cc1`, for which the activation is 7.33% (inactive).

For the compound `CCC1C(=O)NCCN1Cc1ccc2c(c1)CN(Cc1c[nH]c3ccccc13)CCO2` (stereo not given), the activation was -4.8% (inactive).

On to `CN(C)c1cccc(Nc2cc(C(=O)Nc3ccc(N4CCOCC4)cc3)ccn2)c1`, for which the activation was -10.4% (inactive).

As for `CC(=O)NC(CC(=O)O)c1ccc(F)cc1` (stereo not given), the activation is 3.48% (inactive).

Turning to `COCCN1C(=O)CC(CC(=O)NCc2nc3ccccc3[nH]2)(c2ccccc2C)C1=O` (stereo not given), the activation is 3.87% (inactive).

For `CC1(c2ccccc2NC(=O)c2ccc([N+](=O)[O-])cc2)CC1`, the activation is 0.99% (inactive).

As to `NC(=O)C1CCN(C(=O)c2ccc(-c3ccccc3)cc2)CC1`, the activation is -13.1% (inactive).

`CCOC(=O)Cc1coc(NC(=O)c2ccc(Cl)cc2)n1`: the activation was 16.4% (inactive).

In the case of `Brc1cnc(NC2CCCCC2)nc1`, the activation was 4.03% (inactive).

As for `CCOc1ccccc1-c1cc(C(=O)N2CCOCC2)c2ccccc2n1`, the activation is -4.4% (inactive).

`CCCOC1(C(F)(F)F)NC(=O)N(c2ccc(C(C)C)cc2)C1=O` (stereo not given): the activation is -7.99% (inactive).

For the compound `CCCn1ncc(CN2CCCC(N3CCC(CO)CC3)C2)c1C` (stereo not given), the activation is 1.74% (inactive).

For `CCOC(=O)c1sc(NC(=O)CSc2ncccn2)c(C#N)c1C`, the activation is 2.97% (inactive).

As to `O=C(Cn1c(=O)n(Cc2cccs2)c(=O)c2cccnc21)Nc1ccc(F)cc1`, the activation was -1.72% (inactive).

For the compound `CCC(C)Nc1nc2c(c(=O)[nH]c(=O)n2C)n1CC(O)COC(C)C` (stereo not given), the activation is -3.29% (inactive).

As for `CC(C)CCSc1nc2c(c(=O)n1Cc1ccco1)C1(CCCCC1)Cc1ccccc1-2`, the activation is -4.2% (inactive).

As for `C#CCOc1ccc(Br)cc1/C=C1\NC(=S)N(C)C1=O`, the activation was -3.86% (inactive).

As to `CCOc1ccc(N2C(=O)C3C4c5ccccc5C(C(C)O)(c5ccccc54)C3C2=O)cc1` (stereo not given), the activation was -4.77% (inactive).

On to `Cc1nc2cc(C(=O)NCc3ccc4c(c3)OCO4)ccc2n1-c1ccc(OCc2ccccc2)cc1`, for which the activation is -11.3% (inactive).

Regarding `COc1cc(OC)cc(C(=O)Nc2ccc3c4c(cccc24)CC3)c1`, the activation is 9.11% (inactive).

Regarding `CC(=O)Nc1nnc(CCOCC(C)OCCc2nnc(NC(C)=O)s2)s1` (stereo not given), the activation was 12.3% (inactive).

In the case of `CCOc1ccc(C(=O)Nc2nnc(CC)s2)cc1[N+](=O)[O-]`, the activation was -8.62% (inactive).

For the compound `O=C(COc1ccc(Br)cc1CO)NCC(F)(F)F`, the activation was 5.45% (inactive).

As to `COc1ccc(OC)c(NC(=O)CN(c2cccc(C)c2C)S(C)(=O)=O)c1`, the activation is -9.68% (inactive).

Consider `CCN(CC)c1nc(Nc2cc(OC)c(OC)c(OC)c2)nc(N2CCOCC2)n1`, for which the activation was -4.38% (inactive).

Regarding `O=C(CCc1nnc(CCCCc2ccccc2)o1)N1CCC(N2CCSCC2)CC1`, the activation is 0.58% (inactive).

With `Cc1ccc(NC(=O)c2cccc(N(C)C)c2)cc1NC(=O)c1ccc(O)cc1`, the activation is -0.12% (inactive).

For the compound `CC(C)N1CCc2c(sc(NC(=O)Cc3ccccc3)c2C#N)C1`, the activation is -3.52% (inactive).

With `C=CCSC1=C(C#N)C(c2ccc(Cl)cc2Cl)CC(=O)N1` (stereo not given), the activation is -2.2% (inactive).

Take `O=C(NCc1nnc(SCC(=O)N2N=C(c3cccs3)CC2c2ccc(F)cc2)n1Cc1ccccc1)c1cccc(F)c1` (stereo not given): the activation is -10.8% (inactive).

`COc1ccc(OC)c(NC(=O)CSc2nnc3[nH]c(=O)c(C)c(C)n23)c1`: the activation is 3.38% (inactive).

Take `COc1ccccc1NC(=O)NCc1nc(-c2ccc(OC)c(OC)c2)no1`: the activation was -3.49% (inactive).

For `O=C(c1cc([N+](=O)[O-])ccc1NC1CCCCC1)N1CCOCC1`, the activation was -18.9% (inactive).

Take `Cc1cnc(Nc2ccc(N3CCOCC3)cc2)nc1NCc1cccc(C(F)(F)F)c1`: the activation was 15.3% (inactive).
